Test systems include NCI-H23 lung; NCI-H226 lung; NCI-H322M lung; HOP-62 NSCLC; NCI-H460 lung; HOP-92 NSCLC; NCI-H522 lung; A549/ATCC NSCLC; 786-0 renal; COLO 205 colon; DU-145 prostate; K-562 leukemia; MALME-3M melanoma; MDA-MB-231 breast; RXF 393 renal; SF-268 CNS; SF-295 CNS; SF-539 CNS; UACC-257 melanoma; M14 melanoma.
What all share (assay): NCI-60 one-dose screen, 48 h (100 = growth as untreated, 0 = no growth, -100 = all killed)
Common to all, as to settings: 10 µM unless noted

About 83,000 compounds went through this panel and 20% of them were active in at least one assay; those are over-represented in the sample as a whole.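 Single-dose data. Exposure time 48 hours. Values below 10 considered active.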 Values without a mark were called inactive. The source made the active and inactive calls.

Experimental findings from PubChem BioAssay (NCI) are described below.

As for `CC(=O)c1c(/C=C/c2ccc(C)cc2)c2ccccc2[nH]c1=O`, the growth with NCI-H23 lung is 86.5%; with NCI-H226 lung, 63%; with NCI-H322M lung it was 91.2%; in the assay with HOP-62 NSCLC, 89.4%; with NCI-H460 lung, 91.3%; in the assay on HOP-92 NSCLC, 73.1%. Also, the growth in the assay on NCI-H522 lung was 84.6%; in the assay on A549/ATCC NSCLC, 85.4%; in the assay with 786-0 renal it was 97.8%; with COLO 205 colon, 105%; in the assay with DU-145 prostate, 94.9%; with K-562 leukemia it was 90.6%. Further, the growth with MALME-3M melanoma is 121%; in the assay on MDA-MB-231 breast, 91.7%; with RXF 393 renal, 104%; in the assay with SF-268 CNS, 75.5%; in the assay on SF-295 CNS it was 103%; in the assay on SF-539 CNS, 86.2%. In addition, the growth in the assay on UACC-257 melanoma is 81.1%; with M14 melanoma, 104%.
Regarding `CC(C)(C)n1cc(-c2ccnc(NCCNS(=O)(=O)c3ccc(Br)cc3)c2)c(-c2cccc(O)c2)n1`, the growth in the assay on NCI-H23 lung is 35.2%; with NCI-H226 lung, 45.4%; with NCI-H322M lung, 62.7%; in the assay on HOP-62 NSCLC, 61.1%; in the assay with NCI-H460 lung it was 1.07% (active); in the assay with HOP-92 NSCLC, 18.5%. Also, the growth in the assay on NCI-H522 lung was 16.7%; in the assay on A549/ATCC NSCLC, 28.9%; with 786-0 renal, 21.2%; in the assay with COLO 205 colon, -74.9% (active); in the assay with DU-145 prostate, 49.8%; in the assay with K-562 leukemia it was 6.18% (active). The growth in the assay on MALME-3M melanoma is 20.1%; with MDA-MB-231 breast it was 38.2%; with RXF 393 renal, 26.3%; in the assay on SF-268 CNS, 33.1%; in the assay with SF-295 CNS it was 31.8%; with SF-539 CNS, 46.5%. The values for the growth with UACC-257 melanoma and with M14 melanoma were 36% and 21.9%, respectively.
As to `CC(=O)Oc1ccccc1C(=O)N(Cc1ccc2c(Cl)cc(Cl)c(O)c2n1)c1ccccc1`, the growth was 50.3% in the assay with NCI-H23 lung; 66.4% with NCI-H226 lung; 54.9% with NCI-H322M lung; 36.6% in the assay on HOP-62 NSCLC; 29.7% with NCI-H460 lung; 61.6% with HOP-92 NSCLC. Moreover, the growth in the assay with NCI-H522 lung was 72.2%; in the assay with A549/ATCC NSCLC, 29.2%; in the assay with 786-0 renal, 59.1%; in the assay with COLO 205 colon it was 93.7%; in the assay with DU-145 prostate, 50.1%; in the assay on K-562 leukemia, 22.5%. The growth with MALME-3M melanoma was 69.3%; with MDA-MB-231 breast, 68.8%; in the assay on RXF 393 renal, 60.7%; with SF-268 CNS, 39.8%; in the assay with SF-295 CNS it was 33.2%; with SF-539 CNS it was 59%. For the same molecule, the growth is 78.6% with UACC-257 melanoma and 51% with M14 melanoma.
`Cc1ccc(C23CCC(=O)N2CCc2cncn23)cc1` (stereo not given): the growth with NCI-H23 lung is 97.4%; in the assay with NCI-H226 lung, 96.2%; in the assay on NCI-H322M lung, 99.3%; in the assay with HOP-62 NSCLC, 94.8%; in the assay with NCI-H460 lung, 110%; with HOP-92 NSCLC, 87.2%. Also, the growth with NCI-H522 lung was 87.9%; in the assay with A549/ATCC NSCLC it was 96.7%; in the assay on 786-0 renal it was 108%; in the assay on COLO 205 colon, 98.6%; in the assay on DU-145 prostate it was 105%; with K-562 leukemia, 112%. For the same molecule, the growth in the assay on MALME-3M melanoma is 109%; with MDA-MB-231 breast it was 113%; in the assay with RXF 393 renal it was 87%; in the assay with SF-268 CNS, 114%; with SF-295 CNS, 102%; in the assay on SF-539 CNS, 101%. Also, the results for the growth in the assay on UACC-257 melanoma and in the assay on M14 melanoma were 100% and 101%, respectively.
Regarding `CN(C)C(=S)NN=C(c1ccccn1)c1ccccn1`, the growth in the assay with NCI-H23 lung was 38.5%; in the assay with NCI-H226 lung, 24.6%; in the assay with NCI-H322M lung, 11.5%; in the assay on HOP-62 NSCLC it was 26%; with NCI-H460 lung it was 0.166% (active); in the assay on HOP-92 NSCLC it was 64.7%. In addition, the growth in the assay on NCI-H522 lung is 13.7%; in the assay on A549/ATCC NSCLC, 12.9%; with 786-0 renal it was 14.6%; with COLO 205 colon, 38%; in the assay with DU-145 prostate, -18.9% (active); in the assay with K-562 leukemia it was 7.91% (active). Besides, the growth in the assay with MALME-3M melanoma is -6.46% (active); in the assay on MDA-MB-231 breast, 40.3%; with RXF 393 renal, 6.64% (active); with SF-268 CNS it was 24.6%; in the assay with SF-295 CNS, 21.5%; in the assay with SF-539 CNS, -48.2% (active). In addition, the results for the growth in the assay with UACC-257 melanoma and with M14 melanoma were 35.9% and 17.2%, respectively.
Turning to `COc1cc(C2=Nc3c(N)nc(N)nc3NC(c3cccc(Nc4ccnc5cc(C(F)(F)F)ccc45)c3)C2)cc(OC)c1OC` (stereo not given), the growth in the assay with NCI-H23 lung is 79.5%; with NCI-H226 lung, 89.5%; with NCI-H322M lung it was 86.9%; with HOP-62 NSCLC it was 86.3%; in the assay with NCI-H460 lung it was 72.5%; with HOP-92 NSCLC, 47.9%. In addition, the growth in the assay with NCI-H522 lung is 97.1%; with A549/ATCC NSCLC it was 73.6%; in the assay on 786-0 renal it was 61%; in the assay on COLO 205 colon, 70.5%; in the assay on DU-145 prostate it was 89.6%; with K-562 leukemia, 21.5%. For the same molecule, the growth in the assay with MALME-3M melanoma is 90.6%; in the assay with MDA-MB-231 breast, 57.8%; with RXF 393 renal, 45.1%; in the assay on SF-268 CNS it was 63.3%; in the assay with SF-295 CNS it was 82.5%; in the assay on SF-539 CNS, 79.3%. Also, the growth in the assay on UACC-257 melanoma is 77.7%; in the assay on M14 melanoma it was 72.3%.
